Source: PubChem BioAssay AID1159580 (chemical genetic matrix, 2015)
About 2,000 (36%) of roughly 5,500 compounds were called active. Not shown: some 18% with an inconclusive outcome. The list shows a part of the results. Values without a mark were called inactive. No stated cut-off is given here; in the data, active means normalized growth mostly below about 0.91 (no sharp cut-off); inconclusive means no clear call, values can overlap the other calls; inactive means mostly above about 0.92.

Assay: chemical genetic growth profiling, strain panel (AID 1159580);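 further: tested at 20 µM; growth read once vehicle control cultures reached saturation at 30 °C; 1 = growth at the plate median or of vehicle wells; lower values mean less growth of the strain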
Details: growth OD

Question: For `COc1cc(OC)c2ccc(=O)oc2c1`, which normalized growth (S. cerevisiae deletion strains, locus YJR075W, strain HOC1, active compounds read low) is on record?
Answer: Its normalized growth is 1.01.

Question: What about the normalized growth (S. cerevisiae deletion strains, locus YKL009W, strain mrt4, active compounds read low) of the same compound?
Answer: Its normalized growth is 0.966.

Question: And the normalized growth (S. cerevisiae deletion strains, locus YKL068W, active compounds read low)?
Answer: The normalized growth was 1.01.

Question: And the normalized growth (S. cerevisiae deletion strains, locus YKL085W, strain MDH1 (second series), active compounds read low)?
Answer: The normalized growth was 1.01.

Question: And the normalized growth (S. cerevisiae deletion strains, locus YKL085W, strain MDH1, active compounds read low)?
Answer: The normalized growth was 1.01.

Question: What about the normalized growth (S. cerevisiae deletion strains, locus YKL160W, strain elf1, active compounds read low) of the same compound?
Answer: Its normalized growth is 0.977.

Question: What about the normalized growth (S. cerevisiae deletion strains, locus YKL190W, strain CNB1, active compounds read low) of the same compound?
Answer: The normalized growth was 1.01.

Question: And the normalized growth (S. cerevisiae deletion strains, locus YKR001C, strain vps1, active compounds read low)?
Answer: The normalized growth was 0.945.

Question: And the normalized growth (S. cerevisiae deletion strains, locus YKR026C, strain gcn3, active compounds read low)?
Answer: Its normalized growth is 0.962.

Question: And the normalized growth (S. cerevisiae deletion strains, locus YKR091W, strain srl3, active compounds read low)?
Answer: Its normalized growth is 0.99.

Question: What about the normalized growth (S. cerevisiae deletion strains, locus YLL001W, strain dnm1, active compounds read low) of the same compound?
Answer: The normalized growth was 0.94.

Question: And the normalized growth (S. cerevisiae deletion strains, locus YLL026W, active compounds read low)?
Answer: Its normalized growth is 0.973.

Question: And the normalized growth (S. cerevisiae deletion strains, locus YLL041C, strain sdh2, active compounds read low)?
Answer: Its normalized growth is 0.979.

Question: What about the normalized growth (S. cerevisiae deletion strains, locus YLR027C, strain aat2, active compounds read low) of the same compound?
Answer: The normalized growth was 0.977.

Question: And the normalized growth (S. cerevisiae deletion strains, locus YLR039C, strain RIC1, active compounds read low)?
Answer: The normalized growth was 0.974.

Question: And the normalized growth (S. cerevisiae deletion strains, locus YLR058C, strain SHM2, active compounds read low)?
Answer: Its normalized growth is 1.01.

Question: And the normalized growth (S. cerevisiae deletion strains, locus YLR102C, strain apc9, active compounds read low)?
Answer: The normalized growth was 1.01.

Question: What about the normalized growth (S. cerevisiae deletion strains, locus YLR113W, strain HOG1, active compounds read low) of the same compound?
Answer: The normalized growth was 1.02.

Question: And the normalized growth (S. cerevisiae deletion strains, locus YLR221C, strain rsa3, active compounds read low)?
Answer: Its normalized growth is 0.97.

Question: And the normalized growth (S. cerevisiae deletion strains, locus YLR258W, strain gsy2, active compounds read low)?
Answer: The normalized growth was 0.952.

Question: What about the normalized growth (S. cerevisiae deletion strains, locus YLR262C, strain YPT6 (second series), active compounds read low) of the same compound?
Answer: The normalized growth was 0.97.

Question: What about the normalized growth (S. cerevisiae deletion strains, locus YLR262C, strain YPT6, active compounds read low) of the same compound?
Answer: The normalized growth was 0.992.

Question: What about the normalized growth (S. cerevisiae deletion strains, locus YLR268W, strain sec22, active compounds read low) of the same compound?
Answer: Its normalized growth is 1.01.

Question: What about the normalized growth (S. cerevisiae deletion strains, locus YLR320W, strain mms22, active compounds read low) of the same compound?
Answer: The normalized growth was 0.897.

Question: And the normalized growth (S. cerevisiae deletion strains, locus YLR330W, strain CHS5, active compounds read low)?
Answer: Its normalized growth is 1.

Question: What about the normalized growth (S. cerevisiae deletion strains, locus YLR342W, strain FKS1 (second series), active compounds read low) of the same compound?
Answer: The normalized growth was 1.03.

Question: What about the normalized growth (S. cerevisiae deletion strains, locus YLR342W, strain FKS1, active compounds read low) of the same compound?
Answer: Its normalized growth is 0.976.

Question: What about the normalized growth (S. cerevisiae deletion strains, locus YLR357W, strain rsc2, active compounds read low) of the same compound?
Answer: Its normalized growth is 1.05.

Question: And the normalized growth (S. cerevisiae deletion strains, locus YLR370C, strain arc18, active compounds read low)?
Answer: The normalized growth was 0.981.

Question: What about the normalized growth (S. cerevisiae deletion strains, locus YLR371W, strain rom2, active compounds read low) of the same compound?
Answer: The normalized growth was 1.01.

Question: What about the normalized growth (S. cerevisiae deletion strains, locus YLR384C, strain iki3, active compounds read low) of the same compound?
Answer: Its normalized growth is 0.975.

Question: What about the normalized growth (S. cerevisiae deletion strains, locus YLR418C, strain cdc73, active compounds read low) of the same compound?
Answer: The normalized growth was 1.01.

Question: What about the normalized growth (S. cerevisiae deletion strains, locus YML016C, strain PPZ1, active compounds read low) of the same compound?
Answer: Its normalized growth is 1.

Question: What about the normalized growth (S. cerevisiae deletion strains, locus YML032C, strain rad52, active compounds read low) of the same compound?
Answer: The normalized growth was 0.982.

Question: And the normalized growth (S. cerevisiae deletion strains, locus YML120C, strain ndi1, active compounds read low)?
Answer: Its normalized growth is 0.954.

Question: And the normalized growth (S. cerevisiae deletion strains, locus YML124C, strain tub3, active compounds read low)?
Answer: The normalized growth was 1.01.

Question: And the normalized growth (S. cerevisiae deletion strains, locus YMR058W, strain fet3, active compounds read low)?
Answer: The normalized growth was 0.957.

Question: What about the normalized growth (S. cerevisiae deletion strains, locus YMR078C, strain ctf18, active compounds read low) of the same compound?
Answer: The normalized growth was 0.996.

Question: What about the normalized growth (S. cerevisiae deletion strains, locus YMR125W, strain sto1, active compounds read low) of the same compound?
Answer: The normalized growth was 0.993.

Question: What about the normalized growth (S. cerevisiae deletion strains, locus YMR129W, active compounds read low) of the same compound?
Answer: Its normalized growth is 0.988.

Question: And the normalized growth (S. cerevisiae deletion strains, locus YMR205C, strain PFK2, active compounds read low)?
Answer: The normalized growth was 0.97.

Question: What about the normalized growth (S. cerevisiae deletion strains, locus YMR223W, strain ubp8, active compounds read low) of the same compound?
Answer: Its normalized growth is 0.976.

Question: And the normalized growth (S. cerevisiae deletion strains, locus YMR231W, strain pep5, active compounds read low)?
Answer: Its normalized growth is 0.965.

Question: What about the normalized growth (S. cerevisiae deletion strains, locus YMR263W, strain SAP30, active compounds read low) of the same compound?
Answer: Its normalized growth is 0.992.

Question: And the normalized growth (S. cerevisiae deletion strains, locus YMR307W, strain GAS1, active compounds read low)?
Answer: The normalized growth was 1.02.

Question: And the normalized growth (S. cerevisiae deletion strains, locus YNL067W, strain RPL9B, active compounds read low)?
Answer: Its normalized growth is 0.989.

Question: What about the normalized growth (S. cerevisiae deletion strains, locus YNL071W, strain lat1, active compounds read low) of the same compound?
Answer: Its normalized growth is 0.953.

Question: And the normalized growth (S. cerevisiae deletion strains, locus YNL128W, strain TEP1, active compounds read low)?
Answer: The normalized growth was 1.01.

Question: What about the normalized growth (S. cerevisiae deletion strains, locus YNL153C, strain GIM3, active compounds read low) of the same compound?
Answer: Its normalized growth is 1.01.

Question: What about the normalized growth (S. cerevisiae deletion strains, locus YNL183C, strain NPR1, active compounds read low) of the same compound?
Answer: The normalized growth was 0.946.

Question: And the normalized growth (S. cerevisiae deletion strains, locus YNL209W, strain ssb2, active compounds read low)?
Answer: Its normalized growth is 0.98.

Question: And the normalized growth (S. cerevisiae deletion strains, locus YNL233W, strain BNI4, active compounds read low)?
Answer: Its normalized growth is 1.

Question: And the normalized growth (S. cerevisiae deletion strains, locus YNL248C, strain rpa49, active compounds read low)?
Answer: Its normalized growth is 0.872 (active).

Question: And the normalized growth (S. cerevisiae deletion strains, locus YNL250W, strain rad50, active compounds read low)?
Answer: Its normalized growth is 0.992.

Question: And the normalized growth (S. cerevisiae deletion strains, locus YNL271C, strain bni1, active compounds read low)?
Answer: Its normalized growth is 0.99.

Question: And the normalized growth (S. cerevisiae deletion strains, locus YNL298W, strain CLA4, active compounds read low)?
Answer: Its normalized growth is 0.973.

Question: And the normalized growth (S. cerevisiae deletion strains, locus YNL307C, strain MCK1, active compounds read low)?
Answer: The normalized growth was 0.988.

Question: And the normalized growth (S. cerevisiae deletion strains, locus YNL322C, strain KRE1 (second series), active compounds read low)?
Answer: The normalized growth was 0.992.

Question: And the normalized growth (S. cerevisiae deletion strains, locus YNL322C, strain KRE1, active compounds read low)?
Answer: Its normalized growth is 1.

Question: And the normalized growth (S. cerevisiae deletion strains, locus YNR049C, strain mso1, active compounds read low)?
Answer: The normalized growth was 0.982.

Question: What about the normalized growth (S. cerevisiae deletion strains, locus YNR052C, strain pop2, active compounds read low) of the same compound?
Answer: The normalized growth was 0.989.

Question: And the normalized growth (S. cerevisiae deletion strains, locus YOL006C, strain TOP1, active compounds read low)?
Answer: The normalized growth was 0.921.

Question: And the normalized growth (S. cerevisiae deletion strains, locus YOL012C, strain htz1)?
Answer: Its normalized growth is 1.64.

Question: And the normalized growth (S. cerevisiae deletion strains, locus YOL147C, strain pex11, active compounds read low)?
Answer: Its normalized growth is 1.

Question: And the normalized growth (S. cerevisiae deletion strains, locus YOR001W, strain rrp6, active compounds read low)?
Answer: Its normalized growth is 0.963.

Question: And the normalized growth (S. cerevisiae deletion strains, locus YOR061W, strain CKA2, active compounds read low)?
Answer: The normalized growth was 1.

Question: What about the normalized growth (S. cerevisiae deletion strains, locus YOR069W, strain VPS5, active compounds read low) of the same compound?
Answer: The normalized growth was 1.01.

Question: And the normalized growth (S. cerevisiae deletion strains, locus YOR070C, strain gyp1, active compounds read low)?
Answer: The normalized growth was 0.964.

Question: And the normalized growth (S. cerevisiae deletion strains, locus YOR080W, strain dia2, active compounds read low)?
Answer: The normalized growth was 0.969.

Question: What about the normalized growth (S. cerevisiae deletion strains, locus YOR083W, strain WHI5, active compounds read low) of the same compound?
Answer: The normalized growth was 0.968.

Question: What about the normalized growth (S. cerevisiae deletion strains, locus YOR106W, strain vam3, active compounds read low) of the same compound?
Answer: Its normalized growth is 0.95.

Question: What about the normalized growth (S. cerevisiae deletion strains, locus YOR136W, strain idh2, active compounds read low) of the same compound?
Answer: The normalized growth was 1.01.

Question: What about the normalized growth (S. cerevisiae deletion strains, locus YOR144C, strain elg1, active compounds read low) of the same compound?
Answer: Its normalized growth is 1.01.

Question: And the normalized growth (S. cerevisiae deletion strains, locus YOR184W, strain ser1, active compounds read low)?
Answer: Its normalized growth is 0.949.

Question: And the normalized growth (S. cerevisiae deletion strains, locus YOR231W, strain MKK1, active compounds read low)?
Answer: The normalized growth was 0.991.

Question: And the normalized growth (S. cerevisiae deletion strains, locus YOR265W, strain rbl2, active compounds read low)?
Answer: Its normalized growth is 0.977.

Question: And the normalized growth (S. cerevisiae deletion strains, locus YOR270C, strain vph1, active compounds read low)?
Answer: Its normalized growth is 0.814.

Question: What about the normalized growth (S. cerevisiae deletion strains, locus YOR290C, strain snf2, active compounds read low) of the same compound?
Answer: The normalized growth was 0.936.

Question: What about the normalized growth (S. cerevisiae deletion strains, locus YOR316C, strain cot1, active compounds read low) of the same compound?
Answer: The normalized growth was 0.998.

Question: And the normalized growth (S. cerevisiae deletion strains, locus YPL051W, strain arl3, active compounds read low)?
Answer: The normalized growth was 0.968.

Question: And the normalized growth (S. cerevisiae deletion strains, locus YPL055C, strain LGE1, active compounds read low)?
Answer: Its normalized growth is 0.971.

Question: What about the normalized growth (S. cerevisiae deletion strains, locus YPL078C, strain atp4, active compounds read low) of the same compound?
Answer: The normalized growth was 0.957.

Question: What about the normalized growth (S. cerevisiae deletion strains, locus YPL106C, strain sse1, active compounds read low) of the same compound?
Answer: The normalized growth was 0.926.

Question: What about the normalized growth (S. cerevisiae deletion strains, locus YPL240C, strain hsp82, active compounds read low) of the same compound?
Answer: Its normalized growth is 0.985.

Question: What about the normalized growth (S. cerevisiae deletion strains, locus YPL241C, strain CIN2, active compounds read low) of the same compound?
Answer: Its normalized growth is 1.

Question: And the normalized growth (S. cerevisiae deletion strains, locus YPL256C, strain CLN2, active compounds read low)?
Answer: The normalized growth was 1.05.

Question: And the normalized growth (S. cerevisiae deletion strains, locus YPR119W, strain clb2, active compounds read low)?
Answer: The normalized growth was 1.

Question: What about the normalized growth (S. cerevisiae deletion strains, locus YPR141C, strain kar3, active compounds read low) of the same compound?
Answer: Its normalized growth is 1.

Question: And the normalized growth (S. cerevisiae deletion strains, locus YPR163C, strain tif3, active compounds read low)?
Answer: The normalized growth was 1.01.

Question: And the normalized growth (S. cerevisiae deletion strains, locus YPR167C, strain met16, active compounds read low)?
Answer: Its normalized growth is 0.995.

Question: And the normalized growth (S. cerevisiae deletion strains, strain wtn01, active compounds read low)?
Answer: Its normalized growth is 1.

Question: And the normalized growth (S. cerevisiae strains, strain wild type, active compounds read low)?
Answer: Its normalized growth is 1.01.
